FBA Mtb inh: Mtb FBA enzyme inhibitors, primary screen, biochemical, fluorescence, strain H37Rv | Fructose-bisphosphate aldolase (Mycobacterium tuberculosis (strain ATCC 25618 / H37Rv)), … | purified M. tuberculosis FBA, fluorescence read-out | inhibition, % at 1 µM | 2.3% of 360,000 active | AID 588726, 2011; in the data active = inhibition above about 27%;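 note: 0% = vehicle and 100% = reference inhibitor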
Mtb UGM inh: M. tuberculosis UGM enzyme inhibitors, primary screen, biochemical, fluorescence polarization, single point. UDP-galactopyranose mutase (Mycobacterium tuberculosis (strain ATCC 25618 / H37Rv)), …. purified UGM, fluorescence polarization probe displacement. inhibition, % at 10 µM. 0.06% of 320,000 active; in the data active = inhibition above about 10%, passing the limit was not always enough
RecA splice inh: Mtb RecA intein splicing inhibitors, primary screen, biochemical, fluorescence, HTS; Protein RecA (Mycobacterium tuberculosis (strain ATCC 25618 / H37Rv)), P9WHJ3; cell-free RecA intein splicing; inhibition, % (test concentration not listed); 0.75% of 290,000 active; in the data active = inhibition above about 30%;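 note: 0% = vehicle wells and 100% = reference inhibitor control wells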
Target sequence (P9WHJ3 whole entry, looked up, canonical isoform): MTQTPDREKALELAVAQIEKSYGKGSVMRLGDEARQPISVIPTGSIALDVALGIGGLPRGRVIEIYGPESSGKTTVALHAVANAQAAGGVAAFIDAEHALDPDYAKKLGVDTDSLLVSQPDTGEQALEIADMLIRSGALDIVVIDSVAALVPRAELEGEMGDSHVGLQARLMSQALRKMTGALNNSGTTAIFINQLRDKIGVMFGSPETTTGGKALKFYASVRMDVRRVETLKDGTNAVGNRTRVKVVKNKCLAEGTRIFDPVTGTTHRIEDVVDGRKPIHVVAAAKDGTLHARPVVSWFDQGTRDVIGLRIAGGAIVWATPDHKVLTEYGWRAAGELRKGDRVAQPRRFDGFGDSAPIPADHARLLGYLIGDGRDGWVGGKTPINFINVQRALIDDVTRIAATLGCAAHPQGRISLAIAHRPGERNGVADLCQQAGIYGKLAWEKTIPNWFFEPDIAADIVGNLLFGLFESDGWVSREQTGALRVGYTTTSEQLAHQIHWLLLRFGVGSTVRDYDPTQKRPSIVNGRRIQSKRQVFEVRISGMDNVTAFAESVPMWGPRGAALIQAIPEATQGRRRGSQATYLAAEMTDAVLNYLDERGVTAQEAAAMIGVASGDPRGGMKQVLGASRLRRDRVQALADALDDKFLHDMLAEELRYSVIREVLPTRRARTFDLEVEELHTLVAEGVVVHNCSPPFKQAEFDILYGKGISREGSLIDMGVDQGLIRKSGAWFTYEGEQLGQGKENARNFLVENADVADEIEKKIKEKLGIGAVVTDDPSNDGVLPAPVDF
Rv3671c protease: Rv3671c serine protease inhibitors, primary screen, biochemical, fluorescence polarization, M. tuberculosis H37Rv; inhibition, % at 5.96 µM; 0.048% of 320,000 active; AID 2606, 2010; in the data active = inhibition above about 38%;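 note: extracellular domain of Rv3671c used as enzyme; 0% = enzyme with DMSO and 100% = no enzyme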
Mtb bLac sens: beta-lactam sensitization of Mtb H37Rv, H37Rv; M. tuberculosis H37Rv growth with meropenem, percent inhibition; inhibition, % at 25 µM; 0.27% of 330,000 active; call rule not given here;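 note: growth measured after seven days incubation then overnight dye step; 0% = bacteria only wells and 100% = bacteria with antibiotic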
GDH-TPI counter: GDH-TPI coupling enzyme inhibitors, primary screen, artefact control for M. tuberculosis FBA inhibitor project, biochemical, absorbance, full deck; GDH-TPI coupled enzyme counterscreen, NADH absorbance; inhibition, % at 4.8 µM; 1.2% of 360,000 active; in the data active = inhibition above about 30%;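 note: 0% = DMSO wells and 100% = wells lacking the enzyme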
An asterisk follows results filed as active; / = not tested or not shown; + = active, no number. Rows were chosen to be rich in hits. Some 4% of all compounds tested hit in one or more screens of this group.

SMILES	FBA Mtb inh	Mtb UGM inh	RecA splice inh	Rv3671c protease	Mtb bLac sens	GDH-TPI counter
Fc1cccc(/C=N/Nc2ncnc3nc[nH]c23)c1	-0.3	0.6	-5.7	1.4	5.5	42.2*
CN(C)c1ccc(C(=O)c2ccccc2)cc1	-3.7	2.3	4.5	-3.8	-2.2	31.1*
CN1C=C/C(=C\c2cc[n+](C)c3ccccc23)c2ccccc21	0.3	/	70.6*	/	/	0.6
Nc1ccc(-c2nc3ncccc3o2)cc1	+	0.1	-0.7	-5.1	3.9	42.7*
N#CCCN(C(=O)COC(=O)c1ccc(CNS(=O)(=O)c2ccc(F)c(Cl)c2)cc1)c1ccc(F)cc1	0.2	2.1	4.2	-10.9	17.6	-5.9
COc1cc(/C=N/NC(=O)C(=O)NCc2ccco2)ccc1O	-1.6	-4.5	-1.3	-0.8	24.4	32.2*
COCC(=O)Nc1nnc(-c2cccs2)s1	22.6	0.2	4.1	-2.0	-8.6	24.5
CCOC(=O)c1sc(NC(=O)c2ccco2)nc1-c1ccccc1	1.1	1.4	-0.6	14.9	0.0	34.7*
CCN1C(=O)NC(=O)/C(=C\c2cn(CC(=O)O)c3ccccc23)C1=O	/	-0.4	3.3	-13.5	0.7	/
Cc1c(Cc2ccccc2)c(=O)oc2c(CN(C)C)c(O)c(Cl)cc12	+	-1.7	-349.1	-0.8	-5.5	17.2
Nc1c(-c2ccc(Cl)cc2)cnn1-c1cc(C(F)(F)F)cc(C(F)(F)F)c1	+	-1.9	-0.5	5.8	-10.2	8.1
COc1cc(OC)c(OC)cc1/C=N/NC(=S)NCC1CCCO1 (stereo not drawn)	13.5	0.5	-0.1	2.0	-2.1	33.8*
FC(F)(F)c1nnc(-c2ccccc2)nc1Oc1ccccc1	3.3	-0.6	5.2	-2.7	5.9	0.0
CCC(Oc1ccccc1)C(=O)Nc1ccccc1C(=O)N1CCCCC1 (stereo not drawn)	-2.1	1.5	19.3	4.1	1.5	6.7
COCCCNC(=O)/C(=C\c1cccn1C)NC(=O)c1cccs1	3.1	/	-1.7	1.6	5.6	34.4*
COc1ccc(-c2nc(-c3ccc4c(c3)OCO4)[nH]c2-c2ccc(OC)cc2)cc1	136.3*	3.6	14.0	16.0	5.8	16.1
Cc1ccc(/C=C2/C(=N)N3N=C(CC(=O)N4CCCC4)SC3=NC2=O)o1	4.9	1.5	0.8	-9.7	0.9	32.8*
O=[N+]([O-])c1ccc2nc(-c3ccc(Cl)cc3)n(OCc3ccccc3)c2c1	-0.5	-0.1	7.3	4.6	4.9	34.1*
COc1ccc(CC(=O)OCC(=O)N2CCc3ccccc32)cc1OC	2.8	/	/	-10.9	3.9	-5.4
Cc1ccn(CC(=O)N/N=C/c2cc([N+](=O)[O-])ccc2O)n1	-10.9	0.2	-2.5	2.8	8.3	49.4*
O=C(Nc1ccc2[nH]c(=O)[nH]c2c1)c1ccc(Br)o1	0.0	-4.6	-4.5	-1.0	-2.2	1.4
CS(=O)(=O)N(CC(=O)Nc1ccccc1C(=O)N1CCCC1)c1ccc2c(c1)OCO2	-0.5	5.9	-2.6	-4.8	-10.1	-4.2
CC(=O)n1cc(/C=N/NC(=O)c2ccc([N+](=O)[O-])cc2)c2ccccc21	-2.1	0.8	1.5	2.2	5.5	31.5*
CCOc1ccccc1N(C)C(=O)c1cc2c(=O)n(CC)c3ccccc3c2s1	4.0	-6.6	8.6	-15.1	3.2	41.6*
c1ccc(-n2nc3c(ccc4cnnc43)[nH]2)cc1	143.7*	-0.9	-2.0	-11.1	-3.9	26.9
Cc1ccccc1-c1nnnn1C1CCS(=O)(=O)C1 (stereo not drawn)	-2.0	-1.0	0.4	-10.5	-9.3	0.0
Cc1nn(Cc2ccccc2)c(Cl)c1C(=O)OCC#N	-3.7	1.6	0.3	-6.1	-0.5	-5.8
CCN(Cc1cc(=O)oc2cc(C)ccc12)c1ccccc1	3.1	1.0	-2.2	/	7.7	13.0
CCOC(=O)Nc1ccc2c(COC(=O)CNS(=O)(=O)c3ccc(NC(C)=O)cc3)cc(=O)oc2c1	160.3*	3.3	0.5	4.2	2.7	12.6
